Data as given in the supplement of paper PMC6555819.

What was measured:
Experiment in all cases: PBM binding z-score (relative to random genomic background probes); higher = stronger binding; sequences stand for … in GC…GCGATTGACAGCGTAGAATGAAGG
[1] = tested on: FXR:RXRa (NR concentration 270 nM, RXRa partner concentration 90 nM)
Summary of the method: (§1)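 Regression normalization was applied to scanned fluorescence from custom Agilent 4×180K protein-binding microarrays. Before scanning, arrays were incubated 1 h with ligand-free nuclear receptor dimers, and binding was detected with antibodies against each partner (one per run). Binding z-scores use the random background probes as reference.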

[2] = tested on: LXRa:RXRa (NR concentration 270 nM, RXRa partner concentration 90 nM)
Summary of the method: as §1

[3] = tested on: LXRa homodimer (NR concentration 270 nM)
Summary of the method: as §1

[4] = tested on: LXRb:RXRa (NR concentration 270 nM, RXRa partner concentration 90 nM)
Summary of the method: as §1

[5] = tested on: LXRb homodimer (NR concentration 270 nM)
Summary of the method: as §1

[6] = tested on: PPARa:RXRa (NR concentration 270 nM, RXRa partner concentration 90 nM)
Summary of the method: as §1

[7] = tested on: PPARg:RXRa (NR concentration 180 nM, RXRa partner concentration 90 nM)
Summary of the method: as §1

[8] = tested on: PPARg:RXRa 270nM:90nM, anti-RXR (NR concentration 270 nM, RXRa partner concentration 90 nM)
Summary of the method: as §1

[9] = tested on: PPARg:RXRa 30nM:10nM, anti-RXR (NR concentration 30 nM, RXRa partner concentration 10 nM)
Summary of the method: as §1

[10] = tested on: PPARg:RXRa 90nM:30nM, anti-RXR (NR concentration 90 nM, RXRa partner concentration 30 nM)
Summary of the method: as §1

[11] = tested on: PPARg:RXRa DBDmut IVT, anti-RXR (DBD mutation: RXRa K156A/R161A, NR concentration 270 nM, RXRa partner concentration 90 nM)
Summary of the method: as §1

[12] = tested on: PPARg:RXRa IVT, anti-PPARg (NR concentration 270 nM, RXRa partner concentration 90 nM)
Summary of the method: as §1

[13] = tested on: PPARg DBDmut:RXRa IVT, anti-PPARg (DBD mutation: PPARg1 K132A/R137A, NR concentration 270 nM, RXRa partner concentration 90 nM)
Summary of the method: as §1

[14] = tested on: PPARg DBDmut IVT, anti-PPARg (DBD mutation: PPARg1 K132A/R137A, NR concentration 270 nM)
Summary of the method: as §1

[15] = tested on: PPARg homodimer (NR concentration 180 nM)
Summary of the method: as §1

[16] = tested on: PXR:RXRa (NR concentration 270 nM, RXRa partner concentration 90 nM)
Summary of the method: as §1

[17] = tested on: PXR homodimer (NR concentration 270 nM)
Summary of the method: as §1

[18] = tested on: RARa:RXR (NR concentration 270 nM, RXRa partner concentration 90 nM)
Summary of the method: as §1

[19] = tested on: RARa homodimer (NR concentration 270 nM)
Summary of the method: as §1

[20] = tested on: RARb:RXRa (NR concentration 270 nM, RXRa partner concentration 90 nM)
Summary of the method: as §1

| Sequence | PBM binding z-score [1] | PBM binding z-score [2] | PBM binding z-score [3] | PBM binding z-score [4] | PBM binding z-score [5] | PBM binding z-score [6] | PBM binding z-score [7] | PBM binding z-score [8] | PBM binding z-score [9] | PBM binding z-score [10] | PBM binding z-score [11] | PBM binding z-score [12] | PBM binding z-score [13] | PBM binding z-score [14] | PBM binding z-score [15] | PBM binding z-score [16] | PBM binding z-score [17] | PBM binding z-score [18] | PBM binding z-score [19] | PBM binding z-score [20] |
| --- | --- | --- | --- | --- | --- | --- | --- | --- | --- | --- | --- | --- | --- | --- | --- | --- | --- | --- | --- | --- |
| ACTTGCAGGCCAAGGGTCACTCAAGATTAGTCCG | 2.94 | 2.83 | 0.304 | 2.98 | 0.0149 | 4.99 | 8.46 | 7.35 | 6.52 | 7.71 | 2.34 | 4.29 | 0.459 | -0.141 | 1.94 | 3.22 | 0.0748 | 3.99 | 0.96 | 3.6 |
| GCTAGTTGGTCAGTAAACGGTCACACACCGGTCG | -0.00893 | 0.121 | 0.352 | -0.139 | -0.393 | 0.395 | 0.552 | -0.0958 | -0.311 | 0.18 | 0.107 | 0.661 | 0.0589 | -0.0564 | 0.967 | 0.0338 | 0.06 | 0.591 | 0.301 | 1.76 |
| TCTCAAAGTTCAAAGGTAACGTAAGTATCCACAC | 6.76 | 6.41 | 5.13 | 4.82 | 2.02 | 5.43 | 4.77 | 5.77 | 5.16 | 5.6 | 2.92 | 1.65 | 0.898 | 1.45 | 3.16 | 5.66 | 4.17 | 6.13 | 2.08 | 5.15 |
| CCTTACGGGTCACGAGGTTATCGCACGACGAGCG | 6.89 | 4.91 | 0.648 | 4.02 | 0.0453 | 5.78 | 7.31 | 6.79 | 3.29 | 5.64 | 4.34 | 5.24 | 1.36 | 0.803 | 3.23 | 4.75 | 0.615 | 6.45 | 0.798 | 4.5 |
| TCTTGTAGATCAGCAAGTTAAGAAAGCTGGCCAA | -0.13 | -0.113 | -0.739 | -0.0484 | -0.743 | 0.316 | -0.599 | 1.24 | 2.5 | 1.78 | 1.5 | 0.0775 | 0.0136 | -0.449 | -0.907 | -0.095 | -0.549 | -0.2 | -0.451 | -0.472 |
| CATACAGGGTCAACTAGGCCAGAGTAGGGACGGC | 6.88 | 4.92 | 0.472 | 4.1 | 0.96 | 5.82 | 6.43 | 5.91 | 2.49 | 4.66 | 2.92 | 4.23 | 1.17 | 0.243 | 2.2 | 3.61 | 0.451 | 4.7 | 0.953 | 4.66 |
| CCTACTGGGCCAAAAAGGGCATTGATGCCGATAA | -0.479 | -0.109 | -0.296 | -0.0231 | -1 | 1.12 | 0.538 | 1.32 | -0.152 | 0.651 | 3.27 | 2.46 | -1.19 | -0.893 | 0.55 | -0.0509 | -0.102 | -0.0363 | -0.572 | 1.49 |
| ATTACAGGGTCACTAGGCCAGAGTAGGTACGAAT | 6.12 | 4.57 | 0.484 | 3.59 | 1.62 | 5.94 | 8.17 | 6.86 | 3.45 | 5.84 | 3.81 | 5.92 | 2.92 | 2.81 | 2.63 | 3.43 | 0.344 | 4.32 | 1.19 | 4.46 |
| ACCGAAAGGTCGAAGGTGAGTATACCCACCCGAA | 4.73 | 3.55 | -0.00494 | 2.87 | 0.185 | 4.8 | 4.39 | 4.89 | 1.89 | 3.85 | 0.582 | 2.06 | 0.374 | 0.174 | 0.885 | 3.14 | 0.0236 | 4.6 | 0.157 | 3.84 |
| GCAGACAGGTGAAACGCAGGTTACTCAGGGTGGC | -0.0153 | 0.86 | -0.533 | 0.216 | -0.875 | 1.06 | 0.535 | 0.0459 | -0.6 | -0.266 | 1.13 | 0.617 | -0.717 | -0.933 | -0.435 | 0.076 | -0.507 | 0.833 | -0.748 | 1.02 |
| GCATATAGGTTATACAAGGTGAAAGTCCGATTGT | 2.85 | 6.15 | 1.21 | 3.08 | 0.203 | 2.94 | 2.19 | 2.63 | 0.843 | 1.98 | 4.93 | 4.04 | 0.859 | 0.875 | 1.26 | 2.26 | 0.302 | 2.49 | 0.937 | 1.6 |
| CATACTGGGCCACGAAAGGTCATTGATTCAGTGA | 3.98 | 5.28 | 5.21 | 4.44 | 0.817 | 4.52 | 4.46 | 4.67 | 1.9 | 3.84 | 4.74 | 5.55 | 1.83 | 0.862 | 2.89 | 5.4 | 1.75 | 5.41 | 0.959 | 4.16 |
| CGTCCAGGGTCAAAGGTCAGTGAAGAGATGACGG | 7.97 | 6.14 | 1.67 | 6.18 | 0.58 | 7.21 | 10.5 | 8.6 | 7.61 | 8.6 | 2.45 | 5.28 | 0.657 | 0.0677 | 3.17 | 6.94 | 0.868 | 8.37 | 1.58 | 5.63 |
| TCTTGTAGATCTATAGAGGTTAAGAAAGTGCGCT | 0.449 | 3.17 | 0.171 | 1.78 | -0.194 | 1.81 | 0.274 | 1.62 | 2.58 | 2.23 | 1.2 | 0.683 | 0.144 | 0.174 | 0.213 | 2.66 | -0.0488 | 1.63 | 0.178 | 0.906 |
